Hits are enriched below; roughly 4.6% of the tested compounds scored in any of these assays.
HCV inhibitor: HCV inhibition; Huh7.5.1 HCVcc-Cre infection, luciferase reporter, 44 h; Potency, µM (top dose mostly 41.8 µM), inactives show top-dose activity change, negative = inhibition, hits mostly inhibitors; hit rate 3.4% among 340,000; active = well fitted inhibition curve with a large enough effect; inconclusive = small, poorly fitted or top-dose-only effect, or another doubt; inactive = no such curve, though single readings can be large or run the other way
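Whole-lifecycle infectious HCVcc-Cre system; cells 1,000/well, compound then virus (~0.5 moi) added 4 h after plating, 44 h culture. Luciferase read 15 sec following 15 min substrate incubation, room temp.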
Lassa entry inh: Lassa virus entry inhibition. Lassa virus pseudotype entry inhibition, cell reporter. Potency, µM (series often up to 37.9 µM), without a hit: top-dose activity change, negative = inhibition, most hits filed as inhibitors. hit rate 1.2% among 300,000. AID 540256; calls by dose curve; tested in HEK293 cells; also: nearly all actives have a fitted effect of over 50% in size
Vaccinia Venus: vaccinia inhibition (Venus reporter) | Potency, µM (titrated, usually from 36.5 µM), inactives show at the top dose activity change, negative = inhibition, hits mostly inhibitors | Vaccinia virus Venus reporter expression, fluorescence | hit rate 0.46% among 330,000; calls by dose curve; tested in A549 cells; also: nearly all actives have a fitted effect of over 30% in size
MARV entry inh: inhibitors of Marburg virus binding or cell entry. Potency, µM (titrated, usually from 37.8 µM), for inactives: top-dose activity change, negative = inhibition, hits mostly inhibitors. AID 540276. hit rate 1.8% among 300,000. Marburg virus pseudotyped entry inhibition, cell reporter; calls by dose curve; tested in HEK293 cells
Vaccinia mCherry: vaccinia inhibition (mCherry reporter); Potency, µM (series often up to 36.5 µM), without a hit: at the highest dose activity change, negative = inhibition, most hits filed as inhibitors; Vaccinia virus mCherry reporter infection, fluorescence; hit rate 0.63% among 310,000; calls by dose curve; tested in A549 cells; also: nearly all actives have a fitted effect of over 35% in size
* hit, by the source's call; i = inactive; u = inconclusive; x = no result given; ! = not confirmed by another sample; [ ] = another dose, or the depositor's remark. % is scaled to controls: 0 for no effect and ±100 for the full control effect; potency is read from the fitted curve at half-maximal effect.

SMILES	HCV inhibitor	Lassa entry inh	Vaccinia Venus	MARV entry inh	Vaccinia mCherry
CC(C)(C)c1ccccc1OCCCCCNCCO	7.9µM*	u	x	u	x
Cc1ccc(S(=O)(=O)CCSc2nccn2C)cc1	2%	9%[46.1 µM]	-9%	28%[46.1 µM]	-13%
O=C(COc1ccc(/C=N/NC(=O)CSCc2ccc([N+](=O)[O-])cc2)cc1)NCc1ccco1	u	u	-25%	11µM*	-2%
CCNC(=O)c1cccc(NC(=O)c2cc(C3CC3)nc3c2cnn3C(C)C)c1	u	u	-3%	u	-14%
CC(C)Cn1c(/C=N/Nc2nc3ccccc3[nH]2)nc2ccccc21	2.5µM*	u	u	u	u
Oc1cccc2cccnc12	x	x	-12%	x	-15%
CC1(C)C2CC=C(CN3CCC(O)CC3)C1C2 (stereo not drawn)	9%	-15%	x	-3%	x
CC1Sc2ccc(S(=O)(=O)N3CCC(C(=O)NCCc4ccccc4)CC3)cc2NC1=O (stereo not drawn)	u	u	-15%	u	-13%
CC(Nc1cc(N2CCN(C(=O)C(C)(C)C)CC2)ccc1[N+](=O)[O-])c1ccccc1 (stereo not drawn)	u	23µM*	x	u	x
C=CCn1c(O)c(C(CC)=NCc2ccc3c(c2)OCO3)c(=O)[nH]c1=O	-6%	u	-22%	14%[14.2 µM]	-14%
CC(=O)Oc1c2c(c(CC=C(C)C)c3c1C(=O)C1=CC4CC5C(C)(C)OC(C/C=C(\C)C(=O)O)(C4=O)[C@]15O3)OC(C)(CCC=C(C)C)C=C2 (stereo partly drawn)	x	x	u	x	11µM*
C=CCNC1=C(Cl)C(=O)c2ccccc2C1=O	u	u	13µM*	u	u
NC(=O)CSc1nc(-c2ccccc2)nc2c1CCCC2	-16%	-1%	3%	3%[46.1 µM]	9%
Cc1cccc(-c2nc3c4ccccc4n(CC(=O)Nc4cccc(F)c4)c(=O)n3n2)c1	x	-13%[46.1 µM]	-14%	x	-17%
COc1ccc(CNC(=O)CCCC2=NS(=O)(=O)c3ccccc3N2)cc1	11%	9%[46.1 µM]	-25%	u	-11%
O=C1NC[C@H](Cc2ccccc2)N(C[C@H]2CCCN2C[C@H](Cc2ccccc2)N2C[C@H](Cc3ccccc3)N(CC3CCCCC3)C(=O)C2=O)C1=O	8.9µM*	x	u	x	u
O=c1oc2ccccc2cc1-c1cn2cccnc2n1	-9%	u	x	u	x
COc1cc(=O)n2c(c1C(=O)N(C)Cc1nonc1C)CCN(Cc1ccc(F)cc1)CC2	x	x	-8%	x	-14%
COC(=O)c1ccc(C(=O)OC)c(NC(=O)CN(c2ccccc2)S(=O)(=O)N(C)C)c1	-7%	10µM*!	-13%	u	-5%
Cc1cc(Br)ccc1NC(=O)CN(C)C(=O)C1CCN(c2ncnc3sc(C)c(C)c23)CC1	10µM*	u	u	u	u
O=C(Nc1nc2ccccc2[nH]1)c1ccccc1	u	u	-7%	u	x
Nc1cc(-c2ccc(Br)cc2)nn1S(=O)(=O)c1cccc2nsnc12	11µM*	x	u	x	u
OC1(c2ccc(Cl)cc2)CCN(Cc2c[nH]c3ccccc23)CC1	-22%	u	-17%	2.8µM*	-3%
Cc1nc2ccn(Cc3cccnc3)c(=O)c2cc1C(=O)NCc1ccc(Cl)cc1	x	u	-5%	x	i
O=C(Nc1nc2ccc(F)cc2s1)C1CCN(S(=O)(=O)c2cc([N+](=O)[O-])ccc2Cl)CC1	32µM*	u	u	u	u
SMILES	HCV inhibitor	Lassa entry inh	Vaccinia Venus	MARV entry inh	Vaccinia mCherry
COCc1c(C(=O)N2CCCC(C)C2)cnn1-c1nccc(-c2cc(C)sc2C)n1 (stereo not drawn)	x	x	-3%	x	-5%
CCOc1cccc2cc(-c3nc4sc(C(=O)Nc5ccc(C)cc5)c(C)c4c(=O)[nH]3)c(=O)oc12	x	23%[46.1 µM]	2%	x	-11%
CC[C@@H](C(=O)[C@@H](C)[C@@H](O)[C@H](C)CCc1ccc(C)c(O)c1C(=O)O)[C@H]1O[C@](CC)([C@H]2CC[C@](O)(CC)[C@H](C)O2)C[C@@H]1C	1.8µM*	x	10µM*	x	u
CN(Cc1ccc(Cl)s1)C(=O)CCl	u	11µM*	-25%	u	-16%
COC1C(O)C(OC2CC[C@]3(C=O)C4C(OC(C)=O)C[C@@]5(C)C(C6=CC(=O)OC6)CC[C@]5(O)C4CC[C@]3(O)C2)OC(C)C1OC(C)=O (stereo partly drawn)	x	x	-4%	x	-8%
COc1ccc(C(=O)Nc2nc3c(s2)Cc2c(Br)ccc(OC)c2-3)cc1OC	x	4%[46.1 µM]	-7%	-20%[46.1 µM]	-10%
O=C(Nc1ccccc1-c1ccccc1)c1ccc(Cl)c([N+](=O)[O-])c1	u	23µM*	13µM*	7.3µM*	20µM*
COc1c(Br)cc(C(N)=O)cc1OCc1ccccc1	u	-13%	-8%	-1%	-27%
COc1ccc(Cc2nnc(N/N=C/c3ccc(Br)cc3)[nH]c2=O)cc1OC	-6%	x	-6%[7.34 µM]	x	-10%[7.34 µM]

Screening results as filed in PubChem BioAssay.
